Bioassay records from PubChem BioAssay.
KLK7 zymogen act = activates the human kallikrein-7 zymogen | P49862 | purified proKLK7, EDANS-DABCYL substrate fluorescence; 100% is mature enzyme control, 0% vehicle | activation, % at 7 µM | 370,000 tested, 0.9% active | AID 652039;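 active = activation above the mean of all tested compounds plus 3 SD, computed per campaign excluding outliers beyond control limits, cut at about 13% in these data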
ADAM10 inh = inhibits human ADAM10 | O14672 | recombinant ADAM10, EDANS/DABCYL FRET peptide cleavage, 3 h | inhibition, % at 7 µM | 370,000 tested, 0.62% active | AID 720582;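 active = inhibition above a per-campaign cutoff equal to the mean of compounds falling between control-based bounds plus 3 SD, cut at about 20% in these data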;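 also: 0% = DMSO wells while the 100% control is not disclosed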
Pemphigus Ab inh = human desmoglein-3 autoantibody binding inhibition | DSG3-coupled beads, scFv-anti-DSG3-GFP binding, flow cytometry; hits give low values | binding (percent of control), % at 10 µM | 310,000 tested, 0.48% active | AID 588358;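 active = binding more than 3 SD below its plate's average and above zero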;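 also: hits lower antibody fragment binding to DSG3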
MPTP block = blocks calcium-induced mitochondrial swelling; isolated mouse mitochondria, Ca2+ swelling absorbance, 30 min; inhibition, % at 10 µM; 360,000 tested, 1.4% active;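 active = inhibition of 50% or more, scaled per plate between neutral and stimulator controls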;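 also: 0% = DMSO wells given calcium and 100% = 1 mM EGTA wells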
ADAM17 inh = ADAM17 inhibition, QFRET primary screen | P78536 | recombinant ADAM17, EDANS/DABCYL FRET peptide cleavage | AID 720648 | 370,000 tested, 0.83% active | inhibition, % at 6.95 µM;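 active = inhibition above the mean of compounds lying between control limits plus 3 SD, set per campaign, cut at about 8.5% in these data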;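 also: 0% = DMSO-only wells as the low control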
Target sequence (P78536 215-824 limits assumed): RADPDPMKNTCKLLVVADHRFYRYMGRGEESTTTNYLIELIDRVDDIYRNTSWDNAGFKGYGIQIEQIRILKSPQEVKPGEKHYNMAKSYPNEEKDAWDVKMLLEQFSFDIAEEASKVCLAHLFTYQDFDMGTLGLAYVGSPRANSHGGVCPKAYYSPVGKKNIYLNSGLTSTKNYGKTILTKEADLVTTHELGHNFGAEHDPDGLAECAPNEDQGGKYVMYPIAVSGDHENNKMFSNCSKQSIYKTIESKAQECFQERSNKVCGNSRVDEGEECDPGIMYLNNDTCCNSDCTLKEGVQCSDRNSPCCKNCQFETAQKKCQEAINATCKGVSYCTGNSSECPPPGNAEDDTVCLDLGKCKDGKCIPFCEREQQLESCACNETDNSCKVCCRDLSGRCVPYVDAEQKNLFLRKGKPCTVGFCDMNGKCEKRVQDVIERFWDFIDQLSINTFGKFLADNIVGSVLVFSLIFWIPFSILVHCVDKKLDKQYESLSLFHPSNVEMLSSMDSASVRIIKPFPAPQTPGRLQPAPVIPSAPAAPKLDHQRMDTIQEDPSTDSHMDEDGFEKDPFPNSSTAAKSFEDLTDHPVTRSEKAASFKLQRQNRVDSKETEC
rCAG binder = r(CAG) repeat RNA binding. TO-PRO-1 dye displacement fluorescence. inhibition, % at 3 µM. 370,000 tested, 1.3% active;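 active = inhibition above the plate cutoff, the mean of all test compounds on that plate plus 3 SD, cut at about 35% in these data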;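 also: 0% = DMSO alone and 100% = 100 µM mitoxantrone as full dye displacement; higher means more dye released from RNA so lower well fluorescence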
Rh123 counter = mitochondrial membrane potential, counter-screen. shares compounds with MPTP block. isolated mitochondria, Rhodamine 123 fluorescence. inhibition, % at 10 µM. 5,000 tested, 78% active; in the data active = inhibition above about 22%;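 also: 0% = DMSO vehicle and 100% = positive control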
MPTP abs DR = dose response confirmation of mitochondrial permeability transition pore inhibitors. shares compounds with MPTP block. isolated mitochondria swelling, absorbance. IC50, µM. 780 tested, 58% active; in the data active = IC50 below about 20 µM
MPTP counter DR = active in counter-screen for permeability transition pore inhibitors; shares compounds with MPTP block; isolated mitochondria counterscreen, fluorescence read-out; IC50, µM; 780 tested, 49% active; AID 651564; in the data active = IC50 below about 80 µM
An asterisk follows results filed as active; i = inactive; · = no result shown. An excerpt weighted towards active compounds, which were near 4.7% of everything screened.

SMILES	KLK7 zymogen act	ADAM10 inh	Pemphigus Ab inh	MPTP block	ADAM17 inh	rCAG binder	Rh123 counter	others
CNC[C@@H](Cc1ccccc1)NC[C@@H](CC1CCCCC1)NCCCc1ccccc1	-0.9	-2.9	113.5	71.9*	-3.9	16.1	-17.4
CCN1C[C@@H]2[C@@H]3C(=O)N(C)C(=O)[C@@H]3[C@](C)(C(=O)OC)N2C1=NC	0.3	-5.0	101.8	0.3	-0.3	1.7	·
CCOC(=O)C(CNc1ccc(OCc2ccccc2)cc1)NC(=O)c1ccccc1 (centres undefined)	0.4	3.1	·	·	2.5	4.1	·
O=C(N[C@H](C(=O)N1CCC[C@H]1C(=O)NC1CCCC1)c1ccccc1)c1ccc(Cl)cc1Cl	0.4	0.9	·	·	-0.3	1.4	·
O=C1c2ccccc2C(Nc2cccc(C(F)(F)F)c2)N1Cc1ccco1 (centres undefined)	0.2	11.3	96.7	63.2*	6.5	-4.7	32.7*
O=C(NC(=S)Nc1cccc(C(F)(F)F)c1)c1ccc2nonc2c1	0.2	8.3	96.5	72.9*	2.9	5.3	80.5*
O=C(O)c1ccc(N/N=C/C=C/c2ccc([N+](=O)[O-])o2)cc1	0.4	4.5	111.5	8.2	5.1	12.3	·
O=C(O)c1cc(S(=O)(=O)N2CCN(C(=O)c3ccco3)CC2)c(Cl)cc1Cl	0.2	5.8	105.5	0.1	0.1	0.5	·
C[C@H](CO)N1C[C@H](C)[C@H](CN(C)S(=O)(=O)c2ccc(C#N)cc2)OCc2cnnn2CCCC1=O	-0.4	-1.4	103.6	-0.5	1.2	1.8	·
O=C(NC(=S)Nc1cc(-c2nc3ccccc3[nH]2)ccc1Cl)c1ccc2c(c1)OCO2	-0.1	-19.1	90.0	57.3*	-7.2	12.2	38.6*
CC1CCN(S(=O)(=O)c2nnc(NC(=O)c3cccc(Cl)c3)s2)CC1	0.9	-3.1	87.0	82.7*	-2.3	12.7	78.6*
CCOC(=O)CN1C(=O)[C@]2(OCCC=C[C@H]2C)c2cc(OC)ccc21	-0.1	-14.7	·	·	-5.4	-1.5	·
O=C(Cc1c(F)c(F)c(F)c(F)c1F)Nc1nc(-c2ccccc2)cs1	-0.5	2.1	110.4	54.1*	0.3	7.0	92.5*
CCOC(=O)CNNC(=O)Nc1ccc(Cl)c(Cl)c1	0.2	10.9	95.5	68.8*	0.9	2.1	64.6*
CCN(c1cccc(C(F)(F)F)c1)S(=O)(=O)c1ccc2c(c1)CCN2C(=O)C1CC1	0.2	5.3	112.4	62.2*	-0.4	-2.0	63.5*
C=CCS/C(N)=N\N=C\c1cc(Br)cc([N+](=O)[O-])c1O	-0.7	3.2	92.3	52.9*	-4.3	16.6	50.6*
CC(C)(C)c1cc(CCC(=O)NNC(=S)NC(=O)c2ccccc2)cc(C(C)(C)C)c1O	·	·	96.3	80.3*	·	·	12.8
Cc1ccccc1NC(=S)NC(NC(=O)COc1ccccc1)C(Cl)(Cl)Cl (centres undefined)	-0.8	0.2	·	80.1*	-3.5	3.8	82.9*
COc1ccc(NC(=O)C2(C)Cc3c(-c4ccccc4)ccnc3O2)cn1 (centres undefined)	0.3	-7.6	·	2.5	-5.0	0.0	·
COc1ccc(NC(=S)N(CCc2c(C)[nH]c3ccc(C)cc23)Cc2cccs2)cc1	0.2	2.6	100.2	1.8	2.8	12.0	·
CCOC(=O)c1ccc(Nc2nnc(C(C)(C)C)c(=O)[nH]2)cc1	0.0	-2.4	·	92.7*	-3.5	13.7	83.1*
O=C1/C(=C/c2cccc(Br)c2)SC(=S)N1/N=C/c1cc([N+](=O)[O-])ccc1O	0.1	-1.3	100.1	60.8*	-1.8	9.5	12.4	MPTP abs DR=15.3*;MPTP counter DR=<2.5*
COC(=O)Cc1nnn2c1CC(OC)c1cc(Br)ccc1-2 (centres undefined)	-0.3	-2.0	·	·	-1.6	2.4	·
O=C(COc1ccc2ccccc2c1)Nc1ccc(Cc2ccncc2)cc1	0.0	-7.9	36.9*	94.5*	-5.1	-2.0	88.2*
CCOc1ccc(CCNC(=O)CS(=O)Cc2nc(-c3ccc(OC)cc3)oc2C)cc1OCC (centres undefined)	-0.1	4.1	100.1	-0.5	-1.6	-3.1	·
SMILES	KLK7 zymogen act	ADAM10 inh	Pemphigus Ab inh	MPTP block	ADAM17 inh	rCAG binder	Rh123 counter	others
O=C(O)c1ccc2c(c1)C1C=CCC1C(c1ccncc1)N2 (centres undefined)	-0.1	-3.3	103.3	-0.7	-1.2	-0.7	·
NS(=O)(=O)c1ccc(NC(=S)NC2CCCCC2)cc1	-0.1	1.4	102.4	-0.8	2.5	2.5	·
CCCC[C@@H](CNC)NC[C@H](NCCCCC1CCCCC1)C(C)C	-0.2	7.8	104.5	90.5*	-4.1	14.1	-22.6	MPTP abs DR=6.76*;MPTP counter DR=>80
Cc1ccc(C)c(OCCC(=O)N(C)CC(=O)Nc2c(C)cccc2C)c1	-0.4	-4.4	·	0.9	-2.2	-1.3	·
CCCC[C@H](C(=O)N(C)c1cccc(OC)c1)[C@@H](O)c1ccc(C(C)=O)cc1	0.0	2.5	·	·	0.7	-1.0	·
S=C(Nc1ccc(Br)cc1)NC1CCCCC1	-0.1	11.9	124.5	97.2*	2.7	0.8	99.1*
NS(=O)(=O)c1ccc(CCNc2ncnc3sccc23)cc1	-0.6	-10.2	94.6	73.7*	-7.2	3.2	80.8*
O=c1c(-c2ccc(O)cc2)coc2c([C@@H]3O[C@H](CO)[C@@H](O)[C@H](O)[C@H]3O)c(O)ccc12	12.2	i	99.3	-0.6	-164.8	1.4	·
COc1ccc2sc(N(CCCN(C)C)C(=O)c3ccc(C(=O)c4ccccc4)cc3)nc2c1	-0.7	-3.9	98.2	79.6*	0.4	-7.8	-8.7	MPTP abs DR=13.9*;MPTP counter DR=64*
Clc1ccc(/C(Cc2nc3ccccc3[nH]2)=N\Nc2ccccc2)cc1	0.0	-19.3	103.0	85.9*	-7.0	9.8	69.7*
O=C(Cc1cccs1)Nc1cccc(-c2nc3cc4ccccc4cc3[nH]2)c1	-88.2	i	105.3	90.0*	-494.4	21.6	37.0*
COc1cc(Cl)c(C)cc1NC(=O)COC(=O)c1ccc(CN2CCCC2=O)cc1	0.1	-16.5	96.1	-0.8	2.5	6.7	·
O=C(NCc1ccccc1Br)c1cccc2c1C(=O)c1ccc(-c3ccc(OC(F)(F)F)cc3)cc1S2(=O)=O	·	·	93.5	-2.9	·	·	·
Fc1ccc(NC(=S)NCc2ccccc2Cl)cc1	0.5	2.5	·	92.4*	5.6	1.2	76.0*
Cn1c(=O)c2c([nH]c(OCc3ccc(Cl)cc3Cl)[n+]2Cc2ccc(F)cc2)n(C)c1=O	0.3	-2.4	·	50.5*	-0.9	-1.1	7.1	MPTP abs DR=>100;MPTP counter DR=>80
O=C(N/N=C/c1cc(Br)cc(Br)c1O)c1cccc(S(=O)(=O)N2CCOCC2)c1	-0.4	-5.1	95.3	69.0*	-2.1	4.8	-4.8
COC(=O)c1ccc(NC(=S)NC2CC3CCC2C3)cc1 (centres undefined)	-0.7	12.7	104.1	101.4*	6.5	5.1	91.0*
CC(c1cc(F)ccc1O)c1c[nH]c2ccccc12 (centres undefined)	0.0	1.8	·	·	0.9	3.1	·
